This is one part of a sample in which hits are shown more often than they occur.
PglD DTNB = C. jejuni PglD acetyltransferase inhibitors, primary screen, biochemical, DTNB colorimetric, single point. purified PglD enzyme, DTNB colorimetric CoA detection. AID 602405, 2012. hit rate 0.098% among 360,000. inhibition, % at 12.5 µM; in the data active = inhibition above about 16%, passing the limit was not always enough; inconclusive = no clear call, values can overlap the other calls
Rtt109 Vps75 = inhibitors of C. albicans Rtt109/Vps75 HAT, primary screen, biochemical, ThioGlo CoA-SH fluorescence, plate reader; Histone acetyltransferase RTT109 (Candida albicans (strain SC5314 / ATCC MYA-2876)), …; purified Rtt109/Vps75, 4 h; inhibition, % at 34.9 µM; hit rate 0.16% among 330,000; AID 540336, 2011;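 active = inhibition of at least 50% in every replicate; inconclusive = best replicate reaches 50% inhibition but some replicates fall short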
Target sequence (Q5AAJ8 whole entry, looked up): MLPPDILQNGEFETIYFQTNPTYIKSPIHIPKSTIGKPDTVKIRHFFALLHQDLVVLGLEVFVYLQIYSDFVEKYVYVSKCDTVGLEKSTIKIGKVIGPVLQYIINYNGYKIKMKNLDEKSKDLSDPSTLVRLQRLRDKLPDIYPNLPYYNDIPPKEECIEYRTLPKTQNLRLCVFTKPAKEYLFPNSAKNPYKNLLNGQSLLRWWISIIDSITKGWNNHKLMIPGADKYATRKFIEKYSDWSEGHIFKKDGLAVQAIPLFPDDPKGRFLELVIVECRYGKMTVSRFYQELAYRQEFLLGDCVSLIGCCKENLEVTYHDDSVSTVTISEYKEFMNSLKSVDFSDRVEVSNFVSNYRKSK
Glyco luc inh = increase of ERlucT glycosylation luciferase signal, primary screen, N-linked glycosylation inhibitor project, D54 ERlucT cells, luminescence, set 2; D54 ERlucT glycosylation luciferase reporter, 24 h; percent of 100 nM tunicamycin response; reporter increase, % at 12.5 µM; hit rate 0.23% among 360,000; AID 588692, 2011;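 active = mean luciferase reporter signal, scaled so untreated is 0 and the glycosylation-blocking control 100, at or above a set limit in every replicate; inconclusive = mean reaches the limit but not every replicate does; inactive = mean below the limit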;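 also: luciferase carries N-glycosylation sites so blocking glycosylation raises the light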
DENV2 CPE rescue = inhibitors of DENV2 cytopathic effect, primary screen, cell-based, plate reader, single concentration | DENV2-infected cells, cytopathic effect rescue | CPE inhibition, % at 9.99 µM | hit rate 1.7% among 350,000 | AID 651640, 2012; in the data active = CPE inhibition above about 20%, passing the limit was not always enough; inconclusive = no clear call, values can overlap the other calls; tested in BHK-21 cells
A number is an active result; i = inactive; ? = inconclusive; nt = no result given.

SMILES	PglD DTNB	Rtt109 Vps75	Glyco luc inh	DENV2 CPE rescue
Cc1ccc(S(=O)(=O)CCC(=O)NCc2ccccc2Cl)cc1	nt	i	i	nt
C/C=C/c1ccc([C@@H]2[C@H](CO)N(C(=O)C3CCCC3)C23CN(C(=O)NC(C)C)C3)cc1	nt	nt	nt	i
C[C@@H]1CN([C@H](C)CO)C(=O)c2cc(C3=CCCCC3)cnc2O[C@H]1CN(C)C(=O)Nc1cccc(F)c1	i	nt	nt	i
C/C=C/c1ccc([C@@H]2[C@H](CO)N(C(=O)c3cnccn3)C23CN(C(=O)C2CC2)C3)cc1	nt	nt	nt	24
O=C(C1CCCC1)N1CCCCN2[C@H](CO)[C@@H](c3ccc(C#CC4CC4)cc3)[C@@H]2C1	i	nt	nt	i
CCN(CC(=O)Nc1c(F)cccc1F)C(=O)C1CCN(S(=O)(=O)c2ccc(F)cc2)CC1	i	i	i	28
O=C(C1CCCCC1)N1CC2(C1)[C@@H](c1ccccc1)[C@@H](CO)N2Cc1cncnc1	nt	nt	nt	i
Cc1cc(C(=O)Nc2cccc3c2O[C@H](CN(C)CC2CC2)[C@H](C)CN([C@H](C)CO)C3=O)n(C)n1	i	nt	nt	i
C[C@@H]1CCCCO[C@H](CN(C)C(=O)CCCN(C)C)[C@H](C)CN([C@@H](C)CO)C(=O)c2cc(NC(=O)Nc3ccccc3)ccc2O1	i	nt	nt	i
CN1c2ccc(Br)cc2[C@@H]2[C@@H](CCN2S(=O)(=O)c2ccccc2)[C@H]1CO	i	nt	nt	116
COc1ccc(S(=O)(=O)Nc2ccc3c(c2)[C@@H]2C[C@@H](CC(=O)O)O[C@H](CO)[C@@H]2O3)cc1	i	nt	nt	i
CN(Cc1ccccc1)C(=O)c1cccc(NC(=O)Cc2ccc(NC(=O)C3CCCN(C(=O)CCc4ccccc4)C3)cc2)c1 (stereo not drawn)	i	i	i	64
COc1ccc(CCNc2c3ccccc3nc3ccccc23)cc1OC	i	i	84	i
COc1ccc2c3c(n(C)c2c1)[C@@H](CO)N(Cc1cccc(F)c1)CC31CN(C)C1	nt	nt	nt	i
CCC[C@@H]1CCCO[C@@](C(=O)NCc2ccccn2)(C(F)(F)F)C1	i	i	i	68.8
CCC(=O)N1[C@@H]2c3cccc(=O)n3C[C@H]1[C@H](CO)[C@H]2C(=O)N1CCCCC1	i	nt	nt	i
C[C@H]1CCCCO[C@@H](CN(C)C(=O)Nc2ccc(C(F)(F)F)cc2)[C@@H](C)CN([C@@H](C)CO)C(=O)c2cc(NS(=O)(=O)c3ccc(F)cc3)ccc2O1	i	nt	nt	76.2
Cc1ccccc1S(=O)(=O)N1CC[C@@H]2[C@@H](CO)Nc3ccc(-c4cccc(C#N)c4)cc3[C@@H]21	i	nt	nt	64.6
CCC(=O)N1[C@@H]2c3ccc(C4=CCCCC4)c(=O)n3C[C@H]1[C@H](CO)[C@H]2C(=O)N[C@H](C)c1ccccc1	i	nt	nt	93
Cc1ccccc1-c1ccc([C@H]2[C@@H](CO)N3CCCCN(C(=O)c4cccnc4)C[C@H]23)cc1	i	nt	nt	i
CCCN1CCC(=O)N([C@H](COc2ccccc2)Cc2ccccc2)CC1	i	i	i	i
COc1cccc(-c2cnc3c(NC(C)=O)cc(-c4ccc(OC)c(OC)c4)cn23)c1	i	nt	i	i
Cc1ccccc1S(=O)(=O)NCC[C@@H]1CC[C@H](NC(=O)C2CCCC2)[C@@H](CO)O1	i	nt	nt	22.9
O=C(N/N=C/c1ccsc1)c1cc(-c2ccncc2)nc2ccccc12	nt	i	i	nt
Cc1ccc(C(=O)NCCc2cc3ccc(C)c(C)c3[nH]c2=O)cc1[N+](=O)[O-]	nt	i	i	50
OC[C@@H]1[C@H](c2ccccc2)C2(CN(Cc3nccs3)C2)N1CCC(F)(F)F	nt	nt	nt	25
CCOC(=O)[C@]12CCC=C1N(Cc1cccc3ccccc13)C(=O)[C@H](CC(=O)N1CCCC1)C2	nt	nt	nt	37.3
C[C@@H]1CN([C@@H](C)CO)C(=O)c2cccc(NC(=O)Nc3ccc4c(c3)OCO4)c2O[C@@H]1CN(C)S(=O)(=O)c1ccc(Cl)cc1	i	nt	nt	i
Cc1ccc(S(=O)(=O)Nc2ccc3c(c2)C(=O)N([C@H](C)CO)C[C@@H](C)[C@@H](CN(C)C(=O)CCCN(C)C)OCCCC[C@@H](C)O3)cc1	i	nt	nt	i
C[C@@H]1CN([C@@H](C)CO)C(=O)c2cc(NC(=O)Nc3ccccc3)ccc2O[C@@H](C)CCCCO[C@@H]1CN(C)C(=O)CCC(F)(F)F	i	nt	nt	i

From PubChem
